Screening data (PubChem BioAssay)
Hits are enriched below; roughly 3.5% of the tested compounds scored in any of these assays.
Rv3671c inh – inhibitors of M. tuberculosis serine protease Rv3671c. inhibition, % at 5.96 µM. 320,000 tested, 0.048% active. AID 2606; in the data active = inhibition above about 38%;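 note: extracellular domain of Rv3671c used as enzyme; 0% = enzyme with DMSO and 100% = no enzyme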
Target sequence (P9WHR9 whole entry, looked up, the tested form may be a part): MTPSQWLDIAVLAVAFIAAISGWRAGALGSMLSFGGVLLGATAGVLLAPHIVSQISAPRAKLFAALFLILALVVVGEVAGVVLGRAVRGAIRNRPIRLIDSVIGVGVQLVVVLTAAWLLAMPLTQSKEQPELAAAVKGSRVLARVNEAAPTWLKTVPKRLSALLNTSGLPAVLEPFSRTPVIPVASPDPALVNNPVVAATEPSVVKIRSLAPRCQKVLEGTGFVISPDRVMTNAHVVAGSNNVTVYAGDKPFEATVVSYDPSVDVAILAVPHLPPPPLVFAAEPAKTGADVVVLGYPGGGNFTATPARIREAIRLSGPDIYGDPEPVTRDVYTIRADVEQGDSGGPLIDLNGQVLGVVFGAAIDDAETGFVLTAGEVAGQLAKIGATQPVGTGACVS
UGM FP inh – inhibitors of M. tuberculosis UDP-galactopyranose mutase; purified UGM, fluorescence polarization probe displacement; P9WIQ1; 320,000 tested, 0.06% active; inhibition, % at 10 µM; AID 504406; in the data active = inhibition above about 10%, passing the limit was not always enough
GDH-TPI counter-1 – GDH-TPI coupled enzyme inhibition counter-screen | GDH-TPI coupled enzyme counterscreen, NADH absorbance | inhibition, % at 4.8 µM | 360,000 tested, 1.2% active | AID 588335; in the data active = inhibition above about 30%;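 note: 0% = DMSO wells and 100% = wells lacking the enzyme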
Mtb hypoxia inh – inhibitors of hypoxia-regulated fluorescent reporter in Mycobacterium tuberculosis. M. tuberculosis hypoxia-regulated fluorescent reporter, fluorescence. fluorescence inhibition, % (concentration not given with the values). 300,000 tested, 0.1% active. AID 1159583; in the data active = fluorescence inhibition mostly above about 23%, no sharp cut-off; inactive = mostly below about 17%
FadD28 binding – M. tuberculosis FadD28 bisubstrate binding inhibition; FadD28 bisubstrate probe binding, fluorescence polarization; inhibition, % at 12.5 µM; 360,000 tested, 0.22% active; AID 588549; in the data active = inhibition above about 8.5%, passing the limit was not always enough
Mtb FBA inh – inhibitors of M. tuberculosis fructose-bisphosphate aldolase. 360,000 tested, 2.3% active. P9WQA3. purified M. tuberculosis FBA, fluorescence read-out. inhibition, % at 1 µM. AID 588726;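 note: 0% = vehicle and 100% = reference inhibitor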
Mtb FBA confirm – confirmation of M. tuberculosis fructose-bisphosphate aldolase inhibitors | shares compounds with Mtb FBA inh | purified M. tuberculosis FBA, fluorescence read-out | inhibition, % at 1 µM | 5,600 tested, 78% active;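 note: 0% = vehicle wells and 100% = reference inhibitor wells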
GDH-TPI counter-2 – inhibits GDH-TPI coupling enzymes, flagging Mtb FBA hits; shares compounds with Mtb FBA inh; GDH-TPI coupled enzyme counterscreen, fluorescence; inhibition, % at 1 µM; 5,600 tested, 81% active; AID 652141; in the data active = inhibition above about 10%
GDH-TPI DR – inhibits GDH-TPI coupling enzymes in dose response; 170 tested, 79% active; IC50, µM; GDH-TPI coupled enzyme assay, fluorescence, artifact counterscreen; shares compounds with Mtb FBA inh; call rule not given here
Numbers without * were called inactive; / = no result given; + = active, no number. Cut-off read from the data, not from the text of the source, unless noted: active = inhibition above about 27%; inactive = the rest.

SMILES | Rv3671c inh | UGM FP inh | GDH-TPI counter-1 | Mtb hypoxia inh | FadD28 binding | Mtb FBA inh | Mtb FBA confirm | GDH-TPI counter-2 | others
C=C(C)C1C2OC(=O)C1[C@]1(O)CC3O[C@]34C(=O)OC2[C@]14C (some centres not stated) | / | / | / | -4 | / | / | / | /
COC(=O)c1ccc(C(=O)OC)c(NC(=O)CCC(=O)O)c1 | 3 | -2 | 18 | 3 | -1 | 28* | 33* | 23*
Cc1ccc(S(=O)(=O)N2C(c3cccc(Cl)c3)CC=C(C(=O)O)C2c2ccc(F)cc2)cc1 (configuration not stated) | / | / | / | 3 | / | / | / | /
Cc1c(Cl)cccc1NC(=O)CCC(=O)NN=Cc1ccc[nH]1 | / | / | / | 8 | / | / | / | /
Cc1nn(Cc2ccccc2)c(C)c1C=NNC(=O)c1cccnc1 | / | / | / | -5 | / | / | / | /
CCc1cc(=O)oc2cc(C)cc(OCC(=O)N3CCC(C(=O)O)CC3)c12 | -3 | 2 | 15 | / | -1 | 76* | 121* | 109*
NC(=O)C1CC2(CC(c3cccc(NC(=O)C4CCC(=O)N4)c3)=NO2)CN1C(=O)c1ccccc1C(=O)c1ccccc1 (configuration not stated) | / | / | / | 3 | / | / | / | /
C[C@]12C=CC(=O)C=C1CCC1C2C(O)C[C@@]2(C)C1CC[C@]2(O)C(=O)CO (some centres not stated) | / | / | / | 5 | / | / | / | /
Cc1nn(-c2ccccn2)c2nc(-c3cccs3)cc(C(=O)NCc3ccco3)c12 | 1 | 2 | 30 | -1 | -6 | 48* | 59* | 61*
O=C(c1ccc2nc3ccc(Cl)cc3c(=O)n2c1)N1CCOCC1 | -3 | -1 | 13 | 0 | -2 | 93* | + | +
Cc1cc(C)c2oc(-c3cccc(N)c3)nc2c1 | 0 | 0 | 10 | 12 | -1 | 52* | 19 | 7 | GDH-TPI DR=0.88*
CN(C)c1ccc(CNC(=O)C2(C)Cc3c(-c4ccc(N(C)C)cc4)ccnc3O2)cc1 (configuration not stated) | / | / | 30 | / | 0 | 46* | 58* | 50*
COc1cccc(-c2nn(C)c3sc(C(=O)NCc4ccc(C)cc4)cc23)c1 | -93 | 0 | 5 | 4 | -12 | 18 | / | /
O=C(/C=C/c1ccccc1)NC(=S)NNC(=O)c1cccnc1 | 4 | -1 | 15 | 0 | 0 | 2 | / | /
CSC(=C[N+](=O)[O-])Nc1ccc(Cl)cc1 | / | / | / | 12 | / | / | / | /
Cc1cc(=O)oc2c(C)c(OCC(=O)N3CCN(Cc4ccccc4)CC3)ccc12 | -2 | -1 | 15 | 0 | -2 | 27* | 147* | 100*
C=C1c2cc(OC)ccc2NC(=O)N1CC | 1 | -2 | 13 | / | 0 | 34* | 3 | 2
CCCCCn1c(NC(=O)c2ccco2)c(S(=O)(=O)c2ccc(C)cc2)c2nc3ccccc3nc21 | -19 | 1 | 24 | 9 | 1 | 96* | 30* | 21*
CC(=O)Nc1nc2c(c3c1c(=O)oc1ccccc13)CCCCC2 | -2 | -1 | / | 6 | / | / | / | /
Cc1coc2c1c(C)cc1oc(=O)c(CC(=O)N[C@H](C(=O)O)C(C)C)c(C)c12 | 3 | 0 | 11 | -5 | -1 | 76* | 51* | 49*
O=C(NCC1(c2ccccc2)CCCC1)c1ccc(Br)cc1 | -13 | 0 | 9 | 16 | -2 | -1 | / | /
c1ccc2c(c1)NC(c1ccncc1)n1c-2nc2ccccc21 (configuration not stated) | 0 | -2 | 11 | / | -1 | 56* | 0 | -5
CNc1ccc(-c2cc(OC)ccc2OC)cn1 | / | / | 9 | / | -3 | 98* | + | 155*
CCN(CC)CCN1C(=O)c2ccccc2NC1c1ccccc1F (configuration not stated) | -1 | 1 | 7 | 14 | -1 | 68* | 169* | 88*
CCc1cc(=O)oc2cc(C)cc(OC(C)C(=O)NCCCN3CCCC3=O)c12 (configuration not stated) | -2 | -2 | -2 | 1 | -4 | 87* | 1 | 1
SMILES | Rv3671c inh | UGM FP inh | GDH-TPI counter-1 | Mtb hypoxia inh | FadD28 binding | Mtb FBA inh | Mtb FBA confirm | GDH-TPI counter-2 | others
CCNc1oc(/C=C/c2ccc(OCC)cc2)nc1C#N | -5 | 0 | 17 | 3 | 0 | 29* | 86* | 71*
COc1cc(C(=O)NNC(=O)/C=C/c2ccccc2)cc(OC)c1OC | -1 | 1 | 10 | 2 | -2 | 2 | / | /
CN1CCN(C(=O)Nc2cccc3ccccc23)CC1 | -2 | 4 | -6 | 2 | -1 | 40* | 10 | -6
CCN1CCSc2ccc(C(=O)NCc3ccccc3F)cc21 | 3 | 3 | 12 | 6 | -1 | 87* | + | +
CCN(CC)C(=O)[C@H]1C[C@H](CC(=O)NCCCOC)C(=O)N2CCc3c([nH]c4cc(-c5ccco5)ccc34)[C@]12C | / | / | 7 | -2 | 0 | 43* | 59* | 31*
CCCCN(CCCNC(=O)c1c(C)cc(=O)oc1C)c1ccccc1 | 0 | -5 | 5 | 4 | 1 | -1 | / | /
COc1ccc2ccc(=O)oc2c1CC(=O)C(C)C | -3 | / | 14 | / | -2 | 39* | 27 | 18*
O=C(O)C(Oc1ccc2cc(-c3ccc(Cl)cc3)c(=O)oc2c1)c1ccccc1 (configuration not stated) | / | -3 | 4 | -2 | 0 | 104* | + | +
O=c1oc2cc(O)ccc2cc1-c1nc2c(s1)CCc1ccccc1-2 | -23 | 1 | -7 | 7 | -2 | 38* | / | +
CCn1c(SCC(=O)NN=Cc2c[nH]c3ccccc23)nnc1-c1ccc(C(C)(C)C)cc1 | / | / | / | -1 | / | / | / | /
CCc1sc(C(=O)Nc2ccc3nc(C)sc3c2)cc1C | -29 | -1 | 4 | -4 | 2 | 2 | / | /
CCS(=O)(=O)N1N=C(c2ccc(NS(C)(=O)=O)cc2)CC1c1ccccc1 (configuration not stated) | -17 | 2 | 19 | -2 | -2 | 109* | 12 | 1 | GDH-TPI DR=0.98*
CC(=O)OC(C)(C)C1Cc2cc3ccc(=O)oc3cc2O1 (configuration not stated) | -3 | 3 | 10 | -2 | 1 | 104* | 0 | -2
Cn1nc(-c2ccc(Cl)cc2)c2cc(C(=O)NCCN3CCOCC3)sc21 | -4 | 3 | 1 | / | -6 | 34* | 41* | 26*
COc1cc(C=NNc2ccccc2)ccc1OC(=O)c1cccs1 | / | / | / | 6 | / | / | / | /
